Inconclusive results are not listed. Calls of active or inactive are those of the source. Calls follow the shape of the full dose curve.

A short description of the assay: VSV-G qHTS counterscreen for inhibitors of SARS-S pseudo-typed particle cell entry. The following applies: VSV-G pseudotyped particle entry counterscreen, luciferase; series mostly up to 57.1 µM; activity, negative = inhibition: at the top concentration. A general note: In qHTS, concentration-response curves come from the screen itself.
In the case of `N=C(N)c1ccc(OCCCCCOc2ccc(C(=N)N)cc2)cc1`, the Potency is 21.5 µM (active).

Turning to `COc1ccc(Cc2nccc3cc(OC)c(OC)cc23)cc1OC`, the Potency was 19.2 µM (active).

As to `N#CC(c1ccc(Cl)cc1)c1c(Cl)cc(-n2ncc(=O)[nH]c2=O)cc1Cl` (centres undefined), the Potency is 10.8 µM (active).

With `C=CC1(C)CC(=O)C2(O)C(C)(O1)C(OC(C)=O)C(OC(=O)CCN(C)C)C1C(C)(C)CCC(O)C12C` (centres undefined), the “activity, negative = inhibition” value was 0% (inactive).

In the case of `COc1cccc2c1C(=O)c1c(O)c3c(c(O)c1C2=O)C[C@@](O)(C(C)=O)C[C@@H]3O[C@H]1C[C@H](N)[C@H](O)[C@H](C)O1`, the Potency was 1.92 µM (active).

`O=C1c2c(O)ccc(O)c2C(=O)c2c(NCCNCCO)ccc(NCCNCCO)c21`: the Potency was 0.171 µM (active).

As for `CC(C)C(=O)Oc1ccc(CO)cc1[C@H](CCN(C(C)C)C(C)C)c1ccccc1`, the Potency was 27.1 µM (active).

For the compound `O=c1ccc2ccccc2o1`, the “activity, negative = inhibition” value is 0% (inactive).

For `CCN(CC)CCNC(=O)c1c(C)[nH]c(/C=C2\C(=O)Nc3ccc(F)cc32)c1C`, the Potency is 17.1 µM (active).

Regarding `COc1cc2nccc(Oc3ccc(NC(=O)NC4CC4)c(Cl)c3)c2cc1C(N)=O`, the Potency was 17.1 µM (active).

Turning to `CNCCCC12CCC(c3ccccc31)c1ccccc12`, the “activity, negative = inhibition” value was -5.33% (inactive).

Consider `C[C@]12CC[C@H](O)C[C@H]1CCC1C2CC[C@]2(C)[C@@H](c3ccc(=O)oc3)C[C@H]3O[C@]132` (some centres undefined), for which the Potency was 9.61 µM (active).

Consider `COc1cccc2c1C(=O)c1c(O)c3c(c(O)c1C2=O)C[C@@](O)(C(=O)CO)C[C@@H]3O[C@H]1C[C@H](N)[C@H](OC2CCCCO2)[C@H](C)O1` (some centres undefined), for which the Potency was 9.61 µM (active).

On to `COc1ccc2cc3[n+](cc2c1OC)CCc1cc2c(cc1-3)OCO2`, for which the Potency was 17.1 µM (active).

Turning to `CN1CC[C@H](CN2c3ccccc3Sc3ccccc32)C1`, the “activity, negative = inhibition” value was -2.37% (inactive).

Regarding `COc1cc(NS(C)(=O)=O)ccc1Nc1c2ccccc2nc2ccccc12`, the Potency is 0.764 µM (active).

Regarding `Cc1cc(C(C#N)c2ccc(Cl)cc2)c(Cl)cc1NC(=O)c1cc(I)cc(I)c1O` (centres undefined), the Potency is 30.4 µM (active).

In the case of `CC(C)C[C@H](NC(=O)[C@H](CCc1ccccc1)NC(=O)CN1CCOCC1)C(=O)N[C@@H](Cc1ccccc1)C(=O)N[C@@H](CC(C)C)C(=O)[C@@]1(C)CO1`, the Potency was 0.764 µM (active).

As to `NCCNc1ccc(NCCN)c2c1C(=O)c1ccncc1C2=O`, the Potency is 3.41 µM (active).

In the case of `CC[C@@H]([C@H](C)O)n1ncn(-c2ccc(N3CCN(c4ccc(OC[C@@H]5CO[C@@](Cn6cncn6)(c6ccc(F)cc6F)C5)cc4)CC3)cc2)c1=O`, the Potency is 6.81 µM (active).

With `Nc1ccn([C@@H]2O[C@H](CO)[C@@H](O)C2(F)F)c(=O)n1`, the Potency is 0.171 µM (active).

`C[n+]1c2cc(N)ccc2cc2ccc(N)cc21` (tested in a mixture with another compound): the Potency was 4.82 µM (active).

On to `O=C(Nc1ccc([N+](=O)[O-])cc1Cl)c1cc(Cl)ccc1O`, for which the Potency is 0.482 µM (active).

On to `C[C@@H]1CCO[C@H]2Cn3cc(C(=O)NCc4ccc(F)cc4F)c(=O)c(O)c3C(=O)N12`, for which the Potency was 0.0054 µM (active).

As for `COc1cc2nccc(Oc3ccc(NC(=O)C4(C(=O)Nc5ccc(F)cc5)CC4)cc3)c2cc1OC`, the Potency was 21.5 µM (active).

Regarding `COc1cccc2c1C(=O)c1c(O)c3c(c(O)c1C2=O)C[C@@](O)(C(=O)CO)C[C@@H]3O[C@H]1C[C@H](N)[C@@H](O)[C@H](C)O1`, the Potency was 4.82 µM (active).

On to `CC[C@@]1(O)C(=O)OCc2c1cc1n(c2=O)Cc2c-1nc1ccccc1c2/C=N/OC(C)(C)C`, for which the Potency is 0.0764 µM (active).

In the case of `N/C(=N\N=C\c1ccc(Cl)cc1)N/N=C/c1ccc(Cl)cc1`, the Potency was 24.1 µM (active).

For the compound `COc1cccc2c1C(=O)c1c(O)c3c(c(O)c1C2=O)C[C@@](O)(C(=O)CO)CC3OC1CC(N2CCOC(OC)C2)C(O)C(C)O1` (some centres undefined), the Potency is 0.108 µM (active).

Consider `CC[C@@]1(O)C(=O)OCc2c1cc1n(c2=O)Cc2cc3c(CN(C)C)c(O)ccc3nc2-1`, for which the Potency is 0.383 µM (active).

On to `CCCCN=C(N)N=C(N)N`, for which the “activity, negative = inhibition” value was -7.93% (inactive).

For `C/C=C(/C)C(=O)O[C@H]1C(C)=CC23C(=O)C(C=C(CO)[C@@H](O)[C@]12O)[C@H]1[C@@H](C[C@H]3C)C1(C)C` (some centres undefined), the Potency is 0.215 µM (active).

`CC(=O)[C@]1(O)Cc2c(O)c3c(c(O)c2[C@@H](O[C@H]2C[C@H](N)[C@H](O)[C@H](C)O2)C1)C(=O)c1ccccc1C3=O`: the Potency was 4.82 µM (active).

Take `CCn1cc(C(=O)O)c(=O)c2cc(F)c(N3CCNC(C)C3)c(F)c21` (centres undefined): the “activity, negative = inhibition” value is 0% (inactive).

The record behind these values is PubChem BioAssay AID1494158 (National Center for Advancing Translational Sciences (NCATS), 2020).
